{"source": "PubChem BioAssay AID1851", "about": "(National Center for Advancing Translational Sciences (NCATS), 2009)", "note": "“And” between values parts separate entries of the source, which are not always exact repeats. Equal entries are not always repeated. Out of some 16,000 compounds screened, about 5,800 (36%) were called active. Inconclusive results (about 23%) are left out. The call rests on the fitted dose curve; in most records, active means well fitted curve in the direction sought with a large enough effect; inconclusive means small, poorly fitted or top-dose-only effect, or effect the other way; inactive means no such curve, though single readings can be large or run the other way. This is one part of the list. More than one record can exist for a structure, and the calls need not agree. On the % scale 0 is the no-effect control and ±100 the full control effect.", "data": [{"target": "Cytochrome P450 2C19 (Homo sapiens) (UniProt P33261)", "sequence (P33261 whole entry, looked up)": "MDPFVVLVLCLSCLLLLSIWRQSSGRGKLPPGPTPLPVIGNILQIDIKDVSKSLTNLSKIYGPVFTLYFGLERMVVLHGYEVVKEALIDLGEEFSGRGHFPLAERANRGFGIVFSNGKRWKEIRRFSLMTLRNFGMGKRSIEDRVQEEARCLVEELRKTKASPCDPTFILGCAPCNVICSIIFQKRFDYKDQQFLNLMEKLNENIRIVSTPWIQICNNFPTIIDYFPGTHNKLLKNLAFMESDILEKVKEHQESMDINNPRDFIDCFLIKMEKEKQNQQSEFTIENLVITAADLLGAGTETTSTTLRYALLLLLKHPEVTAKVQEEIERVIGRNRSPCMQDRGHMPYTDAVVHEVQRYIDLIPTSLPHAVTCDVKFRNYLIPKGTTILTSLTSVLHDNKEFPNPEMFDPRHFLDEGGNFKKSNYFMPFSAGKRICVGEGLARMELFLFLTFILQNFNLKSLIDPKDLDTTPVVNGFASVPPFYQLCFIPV", "assay": "Cytochrome panel assay with activity outcomes", "settings": "recombinant CYP, pro-luciferin dealkylation, luminescence, p450-cyp2c19; series mostly up to 57.1 µM", "values": [{"smiles": "C=CCSc1nc2c(sc3nc(C)cc(C)c32)c(=O)[nH]1", "AC50": "6.31 µM (active)"}, {"smiles": "NS(=O)(=O)c1cccc2c1c([N+](=O)[O-])cc1[nH]c(=O)c(=O)[nH]c12", "AC50": "inactive"}, {"smiles": "Cc1noc(C)c1-c1nc(Nc2ccc(F)cc2)c2ccccc2n1", "AC50": "3.16 µM (active)"}, {"smiles": "CC(=O)N1N=C(c2cccc([N+](=O)[O-])c2)OC1c1ccc(Cl)cc1Cl", "note": "(stereo not given)", "AC50": "0.447 µM (active)"}, {"smiles": "CC(C)(CO)N1CCN(C(=S)Nc2ccccc2)CC1", "activity, negative = inhibition": "4.38% [at 11.4 µM] (inactive)"}, {"smiles": "Cc1ccc(C)c(NC(=O)Cn2nnc(C(=O)NCc3cccs3)c2N)c1", "AC50": "inactive"}, {"smiles": "O=C(O)CCc1nc(-c2ccccc2-n2cccc2)no1", "activity, negative = inhibition": "-29.3% [at 11.4 µM] (inactive)"}, {"smiles": "COc1ccccc1CN(Cc1cc2cc3c(cc2[nH]c1=O)OCCO3)Cc1nnnn1Cc1ccco1", "AC50": "7.08 µM (active)"}, {"smiles": "CCCCOC(=O)Nc1ccccc1C(=O)OC", "AC50": "14.1 µM (active)"}, {"smiles": "O=C(c1ccc(COc2ccc(F)cc2)o1)n1cccn1", "AC50": "3.55 µM (active)"}, {"smiles": "c1csc(CNc2ncncc2-c2ccc3c(c2)OCO3)c1", "AC50": "0.794 µM (active)"}, {"smiles": "CC1CCCCN1c1nc(-c2ccncc2)nc2ccccc12", "note": "(stereo not given)", "AC50": "0.355 µM (active)"}, {"smiles": "CN1CCN(c2ncnc3ccc(-c4ccccc4C#N)cc23)CC1", "AC50": "inactive"}, {"smiles": "Cc1cc(NC(=O)CSc2nc3ccsc3c(=O)n2Cc2ccccn2)n[nH]1", "AC50": "15.8 µM (active)"}, {"smiles": "O=C(N/C(=C/c1ccc(Br)cc1)c1nc2ccccc2[nH]1)c1ccco1", "AC50": "3.16 µM (active)"}, {"smiles": "Cc1ccc(C(=O)N2C3C=CC(C3)C2(C(F)(F)F)C(F)(F)F)cc1", "note": "(stereo not given)", "AC50": "15.8 µM (active)"}, {"smiles": "O=S(=O)(Cc1cc(Oc2ccccc2)nc(-c2ccccc2)n1)c1ccccc1", "AC50": "1.26 µM (active)"}, {"smiles": "COCC(=O)N1CCC2(CC1)CN(C(c1ccccc1)c1ccccc1)C2", "AC50": "inactive"}, {"smiles": "CSc1ccc(Cl)c(C(=O)NCCOc2cc(C)ccc2C(C)C)c1", "AC50": "5.01 µM (active)"}, {"smiles": "CNc1nc(-c2ccccc2CN(C)C)nc2ccccc12", "AC50": "inactive"}, {"smiles": "COc1ccccc1CN1CC[C@@]2(CCCN(S(C)(=O)=O)C2)C1", "AC50": "inactive"}, {"smiles": "CN1CCN(c2ccncc2S(=O)(=O)N2CCN(C)CC2)CC1", "activity, negative = inhibition": "15.7% [at 11.4 µM] (inactive)"}, {"smiles": "COc1ccc(CO/N=C/c2c(C)[nH]c(=O)[nH]c2=O)cc1", "AC50": "inactive"}, {"smiles": "CC[C@@H]1OC(=O)[C@H](C)[C@H](O[C@@H]2C[C@](C)(OC)[C@H](O)[C@H](C)O2)[C@H](C)[C@H](O[C@@H]2O[C@@H](C)C[C@@H](N(C)C)[C@@H]2O)[C@](C)(O)C[C@H](C)[C@@H]2N[C@H](COCCOC)O[C@H]([C@@H]2C)[C@]1(C)O", "AC50": "inactive"}, {"smiles": "Cc1nc2cccc([N+](=O)[O-])c2n1CCCN(C)C", "activity, negative = inhibition": "37.8% [at 11.4 µM] (inactive)"}, {"smiles": "C[C@@H]1C[C@H]2[C@H]3C[C@@H](F)C4=CC(=O)C=C[C@]4(C)[C@@]3(Cl)[C@@H](O)C[C@@]2(C)[C@@H]1C(=O)COC(=O)C(C)(C)C", "AC50": "inactive"}, {"smiles": "O=C1c2ccccc2-c2ccc(N(Cc3ccc(Br)cc3)Cc3ccc(Br)cc3)cc21", "activity, negative = inhibition": "-10.9% [at 11.4 µM] (inactive)"}, {"smiles": "CCC/C=C(\\CCC)C(NS(=O)(=O)c1cccs1)c1ccc(C(=O)OC)cc1", "note": "(stereo not given)", "AC50": "0.794 µM (active)"}, {"smiles": "COc1ccc(-c2cc(C(F)(F)F)nc(N3CCN(C)CC3)n2)cc1OC", "AC50": "inactive"}, {"smiles": "COc1ccc(CC(=O)NCCN2CCCC2)cc1", "AC50": "inactive"}, {"smiles": "O=c1oc2cc(N=Cc3ccc4c(c3)OCO4)ccc2c2ccccc12", "activity, negative = inhibition": "-3.38% [at 11.4 µM] (inactive)"}, {"smiles": "Cc1cccc(C)c1OC[C@H](C)N", "AC50": "inactive"}, {"smiles": "COc1ccc(OC)c(C2C3=C(COC3=O)Nc3cc4c(cc32)OCO4)c1", "note": "(stereo not given)", "AC50": "1.12 µM (active)"}, {"smiles": "O=C(NC1CCCC1)C1CC(c2ccc(F)cc2)=NO1", "note": "(stereo not given)", "AC50": "10 µM (active)"}, {"smiles": "O=C(Nc1ccccc1)N1CC2(CCN(C(=O)c3cc(C(F)(F)F)cc(C(F)(F)F)c3)CC2)C1", "AC50": "inactive"}, {"smiles": "CCC(=O)Nc1cccc(C(=O)/C=C/c2ccccc2)c1", "AC50": "5.62 µM (active)"}, {"smiles": "CCCOc1ccccc1-c1nc2n[nH]nc2c(=O)[nH]1", "AC50": "inactive"}, {"smiles": "Cc1ccc(Sc2c([N+](=O)[O-])ncn2C)cc1", "AC50": "25.1 µM (active)"}, {"smiles": "CCC(=O)O[C@@]1(C(=O)CCl)[C@@H](C)C[C@@H]2[C@H]3CCC4=CC(=O)C=C[C@@]4(C)[C@]3(F)[C@@H](O)C[C@@]21C", "activity, negative = inhibition": "-27.9% [at 25.6 µM] (inactive)"}, {"smiles": "O=C(NNC(=S)Nc1ccccc1)c1ccco1", "AC50": "inactive"}, {"smiles": "FC(F)(F)c1nc(-c2ccncc2)ncc1-c1nnnn1-c1ccccc1", "AC50": "0.0224 µM (active)"}, {"smiles": "COc1ccccc1C1CC(c2c(-c3ccccc3)c3cc(Cl)ccc3[nH]c2=O)=NN1S(C)(=O)=O", "note": "(stereo not given)", "AC50": "3.16 µM (active)"}, {"smiles": "CCOc1cc(/C=C2\\C(=O)N(Cc3ccc(C)cc3)C(C)=C2C(=O)OC)ccc1O", "AC50": "3.98 µM (active)"}, {"smiles": "O=S(=O)(c1ccccc1)N1CCC2(CC1)CN(c1ncccn1)C2", "AC50": "inactive"}, {"smiles": "O=C(C/C=N/OCc1ccc(Cl)cc1Cl)c1ccc(Cl)cc1", "AC50": "0.794 µM (active)"}, {"smiles": "CC(=O)NCCNc1ccnc(-c2ccccc2C)n1", "AC50": "inactive"}, {"smiles": "CCCCNc1c(C(=O)OCC)c(C)nc2c1cnn2CC", "AC50": "inactive"}, {"smiles": "COc1ccccc1N1CCN(CCCNc2cc(=O)n(C)c(=O)n2C)CC1", "AC50": "inactive and 7.94 µM (active)"}, {"smiles": "COc1cccc(C(=O)N(Cc2ccccc2)Cc2cc3cc4c(cc3[nH]c2=O)OCCO4)c1", "AC50": "15.8 µM (active)"}, {"smiles": "CN(Cc1cc2ccccc2[nH]c1=O)S(C)(=O)=O", "AC50": "inactive"}, {"smiles": "Cc1cc(C)n2c(SCC(=O)N(C)C3CCS(=O)(=O)C3)nnc2n1", "note": "(stereo not given)", "AC50": "inactive"}, {"smiles": "Cn1cc(-c2nc3cnc(N4CCNCC4)nc3n(-c3ccccc3)c2=O)c2ccccc21", "AC50": "inactive"}, {"smiles": "CCC(=O)N(Cc1ccco1)c1nc(-c2ccccc2)cs1", "AC50": "5.62 µM (active)"}, {"smiles": "Cc1nc2ccccn2c1/C(O)=C1\\C(=O)C(=O)N(CCN2CCOCC2)C1c1cccnc1", "note": "(stereo not given)", "AC50": "inactive"}, {"smiles": "NC(=S)c1ccc[n+]([C@@H]2O[C@@H](COP(=O)([O-])OP(=O)(O)OC[C@@H]3O[C@@H](n4cnc5c(N)ncnc54)[C@@H](OP(=O)(O)O)[C@H]3O)[C@@H](O)[C@H]2O)c1", "AC50": "inactive"}, {"smiles": "CCCc1nnc(NC(=O)CCC(=O)N2CCN(c3ccccn3)CC2)s1", "AC50": "inactive"}, {"smiles": "COc1cccc(-c2ccc3ncnc(N4CCOCC4)c3c2)c1", "AC50": "3.98 µM (active)"}, {"smiles": "COc1ccc(COC(=O)N/N=C2/C[C@@H](O)[C@@H](O)[C@@H]3[C@H]4C(=O)N(c5ccc(F)cc5F)C(=O)[C@@H]4CC[C@@H]23)cc1", "activity, negative = inhibition": "-19.3% [at 11.4 µM] (inactive)"}, {"smiles": "O=C1CC(N2CCN(CCc3ccccn3)CC2)C(=O)N1c1ccc(Cl)cc1", "note": "(stereo not given)", "AC50": "8.91 µM (active)"}, {"smiles": "COCCCNC(=O)C1C2C=CC3(CN(Cc4ccc(C)cc4)C(=O)C13)O2", "note": "(stereo not given)", "AC50": "inactive"}]}]}
